Each structure is given as a SMILES string. Among all 38,000 compounds or so, about 1,200 (3.2%) showed an effect of 50% or more. The median lay at about -58%. The sample holds strong results, similar compounds and a random draw of the others, so the mix is not that of the screen.

For this test, the system named is Plasmodium falciparum. Put plainly: Calibr Malaria Delayed Death Assay SOP. The test is classed as functional, organism-based. Also on record: scale not given: in the data most compounds retested in dose-response had high values. The note with it: concentration 4.99e-06 (unit not given; other assays of the set use mol/L).
On to `COc1ccc(C(=O)C2CCCN(Cc3cccc(F)c3)C2)c(OC)c1` (stereo unspecified), for which the “Percent Effect” value was 22.79%.
Turning to `CC(=O)N1[C@H](CN(C)C)C[C@@H]2CN(C(=O)c3cccc(F)c3)CC[C@@H]21.O=C(O)C(F)(F)F`, the “Percent Effect” value is on record as -121.5%.
The figure for `O=C(Cn1ccc2cc(Br)ccc21)NC[C@@H]1CCCN2CCCC[C@H]12` is -18.45%; for `CC(C)=CCN1CCN(Cc2cccc(C)n2)CC1CCO` (stereo unspecified) it is -53.69%; for `Cc1nn(C)c(C)c1CN(C)C(C(=O)O)c1ccc(F)cc1F` (stereo unspecified) it is -28.09%.
The figure for `CCC(=O)NCC(=O)NC(C)c1ccc(OCCC(C)C)cc1` (stereo unspecified) is 22.17%; for `Cc1ccc(N(CCC#N)C(=O)CCc2cscn2)cc1C` it is -62.62%.
As to `CN(Cc1cnn(C)c1)C(=O)CCc1ccc2c(c1)OCO2`, the “Percent Effect” value is -45.89%.
As for `CC1CCN(CCNC(=O)c2sccc2C2CC2)CC1`, the “Percent Effect” value is reported as -42.92%.
For the compound `Cc1c(C(=O)NCC(C)(C)S(C)(=O)=O)cccc1-c1ccccn1`, the “Percent Effect” value is listed as -72.33%.
The figure for `O=C1CN(C(=O)c2cccc(C(F)(F)F)c2)CC(O)CN1CC1CC1` (stereo unspecified) is -23.92%.
In the case of `Cc1c(C)n(CC(O)CN2CCOCC2)c2c(Cl)cccc12.Cl` (stereo unspecified), the “Percent Effect” value is listed as -18.53%.
The result for `Cc1cc(C)n(CCCN(C)C(=O)C2COc3ccccc3C2)n1` (stereo unspecified) reads -44.86%; that for `Cc1ccc(CN(C)C(=O)CN2CCc3ccccc3C2)o1`, -48.11%.
The figure for `Cc1nn(CCCNC(=O)C2CCN(S(C)(=O)=O)CC2)cc1Cl` is -83.52%; for `CNC(=O)c1ccc(C(=O)N2CCCC(n3ccnc3C)C2)cn1` (stereo unspecified) it is -171.6%; for `CN(C)CCOCC1CN(C(=O)c2ccsc2)Cc2ccnn2C1.O=C(O)C(F)(F)F.O=C(O)C(F)(F)F` (stereo unspecified) it is -18.09%.
On to `Cn1ccnc1SCCNC1CCN(c2nc3ccccc3s2)CC1`, for which the “Percent Effect” value stood at 58.02%.
Consider `Cc1cc(C)n(CC(C)NC(=O)C2(c3ccc(F)cc3)CC2)n1` (stereo unspecified), for which the “Percent Effect” value is listed as -52.55%.
As to `CN1CCC2(C=C(C(=O)N(C)C)c3ccccc32)CC1`, the “Percent Effect” value worked out at 59.58%.
The figure for `Cc1nc(N2CCN(C(=O)NCc3cscn3)CC2)sc1C` is -173%; for `Cc1ccccc1C1(C(=O)NCCN2CCCC2)CCOCC1` it is -7.598%.
The figure for `CC(C)OCCCNC(=O)CN1C=Nc2ccccc2S1(=O)=O` is -92.03%.
In the case of `Cc1ccc(-c2n[nH]cc2CNCC2CCS(=O)(=O)C2)o1` (stereo unspecified), the “Percent Effect” value is on record as -9.681%.
With `O=C(Cc1ccccn1)N1C[C@H]2CCC[C@@]2(COc2ccccn2)C1`, the “Percent Effect” value is reported as -9.537%.
On to `COCCCN(CCOC)C(=O)Nc1ccc(Br)cc1`, for which the “Percent Effect” value is -39.78%.
The result for `Cc1cc(CNC(=O)c2ccno2)c(C)o1` reads -93.35%.
The figure for `O=C(NCCCn1ccccc1=O)c1cnc(-c2ccsc2)s1` is -39.04%; for `Cc1c(C(=O)N2CCOCC2)n(C)c2ccc(Cl)cc12.Cl` it is -79.72%.
The figure for `Cc1cc(Cl)ccc1C(=O)N1C[C@H](C2CC2)[C@@H](N)C1` is 60.81%.
Turning to `CC(NCc1ccc(C(N)=O)cc1)c1ccc(Cl)c(Cl)c1.Cl` (stereo unspecified), the “Percent Effect” value is recorded as 4.882%.
For the compound `COc1ccccc1OCC(=O)NCC(O)(c1cccs1)C1CC1` (stereo unspecified), the “Percent Effect” value turned out to be -17.87%.
For the compound `COc1cc(CNC(C)Cn2cccn2)cc(OC)c1OC.Cl` (stereo unspecified), the “Percent Effect” value is -15.53%.
The result for `CSCCC(=O)N1CCCC1c1nnc2n1CCCCC2` (stereo unspecified) reads -119.3%; that for `CN(CC1(O)CCCN(Cc2cccc(F)c2F)C1=O)C1CCCCC1` (stereo unspecified), 63.45%; that for `CO[C@H]1CN(C(=O)OC(C)(C)C)CC1NCc1cc[nH]c1` (stereo partly specified), -107.9%.
On to `CCc1nc(CC2CN(c3ncnc4sc(C)c(C)c34)CCO2)no1` (stereo unspecified), for which the “Percent Effect” value was -116.3%.
The figure for `CCOc1ccccc1-c1noc(CN2CCCC(O)C2)n1` (stereo unspecified) is -111.8%; for `NC1(C(=O)NCC2CCCN(Cc3cccc4nonc34)C2)CCC1` (stereo unspecified) it is 38.45%.
The figure for `CCS(=O)(=O)N1CCCn2nnc(CNC(C)=O)c2C1` is -63.27%; for `CN(Cc1ccccc1)CC1CC2(CO1)CN(c1nncs1)C2` (stereo unspecified) it is -3.819%; for `Cc1cccc(C(=O)N2CCCn3cnc(CN4CCCC4=O)c3C2)n1` it is -0.7301%.
The figure for `COc1ccc(CN2C[C@@H](CN(C)C)[C@@H](CO)C2)cc1OC` is -68.69%.
Consider `Cc1[nH]ncc1C(=O)N1CCCC1c1noc(C2CC2)n1` (stereo unspecified), for which the “Percent Effect” value is recorded as -58.86%.
`O=C(c1cn[nH]c1)N1CCC2(CCCN(Cc3ccc(F)c(F)c3)C2)C1` (stereo unspecified): the “Percent Effect” value was -30.22%.
Turning to `CC1CCC(NS(=O)(=O)CC(=O)NCC2CCC2)CC1` (stereo unspecified), the “Percent Effect” value was -74.87%.
The result for `NC(=O)NC(=O)CCN1CCCC1c1cccc2c1OCCO2` (stereo unspecified) reads 22.71%; that for `c1ccc(-c2nc(CNC3CCc4ncnn4C3)no2)cc1` (stereo unspecified), -138.7%; that for `Cn1ncc2c(=O)[nH]c(CN3CCCC3c3cccs3)nc21` (stereo unspecified), -14.29%.
The figure for `Cc1cnn(CC2CCCN2Cc2nnc(C)o2)c1` (stereo unspecified) is -118.7%; for `CCOC[C@@]12CCC[C@@H]1CN(C(=O)c1ccc(OC)cc1)C2` it is -67.65%; for `COc1cccc2c1ccn2CCC(=O)Nc1c2c(nn1C)CSC2` it is 27.59%.
The figure for `O=C(CCc1nc2ccccc2[nH]1)Nc1ccc2c(c1)OCC(=O)N2` is -185.4%; for `O=C(CCc1ccccc1)N1CCCCC1Cn1cccn1` (stereo unspecified) it is -77.88%.
With `Cc1noc(C)c1C(=O)NCC(c1ccsc1)N(C)C` (stereo unspecified), the “Percent Effect” value is on record as -8.165%.
The figure for `c1csc(COC[C@H]2CCC[C@]23CN(Cc2ccoc2)CCO3)n1` is 34.38%; for `O=C(O)Cc1cnc(-c2c(Cl)cccc2Cl)s1` it is -103%.
The figure for `CCn1ccnc1CNCC(c1ccc(C)s1)N1CCOCC1` (stereo unspecified) is 52.86%; for `Cc1cnc2c(c1NCc1cccs1)c(=O)n(C)c(=O)n2C` it is 3.342%; for `Fc1ccc(Oc2ccc(CNCC3CNc4ccnn4C3)cn2)cc1` (stereo unspecified) it is -107.9%.
As to `O=C(C1CC1)N1CCC(C(=O)N2CCC(c3ccc(F)cc3)C2)CC1` (stereo unspecified), the “Percent Effect” value turned out to be -98.79%.
The result for `Cc1cccc2c1OCCCC2NCc1nnc2n1CCCCC2` (stereo unspecified) reads -75.07%; that for `COc1ccccc1C1(CNCc2ccc([S+](C)[O-])cc2)CC1` (stereo unspecified), 68.71%.
As to `Fc1ccc(CN2CCOCC3(CCN(Cc4nccs4)C3)C2)cc1.O=C(O)C(F)(F)F.O=C(O)C(F)(F)F` (stereo unspecified), the “Percent Effect” value is reported as -2.709%.
The result for `CCc1noc(CN(Cc2cccs2)C2CC2)n1` reads -139.3%.
The figure for `Cc1ccc(CN(Cc2ccncc2)C2CCN(C)CC2)s1` is 33.34%.
The result for `Cc1ccsc1C(Cc1ccccc1)NC(=O)CNC(=O)C1CC1` (stereo unspecified) reads 68.17%.
Regarding `COCCN1C[C@@H]2[C@@H](OC)CCN(Cc3cccs3)[C@@H]2C1.O=C(O)C(F)(F)F.O=C(O)C(F)(F)F`, the “Percent Effect” value came out at 66.16%.
The figure for `N#Cc1cc(C#N)c(SCC(=O)Nc2ccc(F)cc2)nc1N` is 66.77%; for `c1cc(N2CCSCC2)ccc1CNc1cncc2nnnn12` it is -124.6%.
On to `Cc1cc(C(=O)N2CCn3cc(CN4CCCC4)nc3C2)no1`, for which the “Percent Effect” value stood at -104.3%.
The figure for `O=C(O)C(F)(F)F.O=C(c1cnccn1)N1CCCC2(CCN(Cc3ccsc3)C2)C1` (stereo unspecified) is -36.03%; for `COc1ccccc1C1(CNc2cn[nH]c(=O)c2Cl)CCOCC1` it is -35.38%; for `COCC(=O)N1CCCN(Cc2cc(C(C)C)no2)CC1` it is -33.31%.
The figure for `c1coc(CN2CCO[C@@]3(CCC[C@@H]3COCc3nccs3)C2)c1` is 10.79%; for `Cn1cnc(S(=O)(=O)NCCCN2CCCCCC2)c1Cl` it is -99.75%.
The figure for `CC1=NOC(C(=O)N(C)CCCn2nc(C)cc2C)C1` (stereo unspecified) is -92.45%; for `CN(C)[C@H]1COC[C@@H]2CN(Cc3ccc4c(c3)OCO4)C[C@@H]21.O=C(O)C(F)(F)F.O=C(O)C(F)(F)F` it is 25.51%; for `CC(=O)N1CCCN(Cc2ccon2)c2ccccc21` it is -25.97%.
In the case of `CC(C)(C)OCC1CN(CC2CC2)S(=O)(=O)c2cnccc2O1` (stereo unspecified), the “Percent Effect” value is recorded as -18.82%.
With `COc1ccccc1N1CCC(CNS(=O)(=O)c2c(C)nn(C)c2C)C1` (stereo unspecified), the “Percent Effect” value was -22.9%.
Consider `Cc1ccc(C(=O)N(C)Cc2csc(C)n2)c(=O)[nH]1`, for which the “Percent Effect” value was -148.4%.
The result for `CC1(C)CN(Cc2c[nH]c(CC3CCCC3)n2)CC[C@]1(C)O` reads -34.05%; that for `COc1ccc(CNC(=O)C2=NN(c3ccc(C)cc3)C(=O)CN2)cc1`, 74.74%; that for `CCc1cnc(N)nc1N1CCCC2(CCOCC2)C1`, -153.3%.
The figure for `Clc1ccccc1-c1cc(CNc2ncnc3c2CCNCC3)no1` is 79.72%; for `O=C(NCc1ccccc1CN1CCOCC1)c1ccc(Br)cc1F` it is -44.16%.
Take `CC(C)[C@]1(O)CN(C(=O)C2(Cn3cccn3)CC2)C[C@H]1C`: the “Percent Effect” value is -13.49%.
The result for `CC(C)S(=O)(=O)CCN1CCc2c(ncn2C2CC2)C1` reads -95.89%; that for `COCC(=O)N1CCC2(COCc3cnc(NCc4ccco4)nc32)C1` (stereo unspecified), -70.56%; that for `COc1ccc(CN2CCNC(=O)CC2)cc1SC(F)(F)F`, 74.78%.
Regarding `CCCN1CCc2nc(N3CCOCC3)nc(NC(C)C)c2C1`, the “Percent Effect” value is on record as -40.15%.
As for `CCSc1ccccc1C(=O)NCCN1CCC(c2cccs2)CC1`, the “Percent Effect” value is given as 28.22%.
The result for `Cn1cc(CNC2CCCOc3c2ccc2ccccc32)cn1` (stereo unspecified) reads 61.58%.
`Cc1ccc(C(=O)Nc2nnc(C(C)C)s2)c(-n2cnnn2)c1C`: the “Percent Effect” value was -117.2%.
The figure for `COc1ccc(CNCc2cc(Br)c3c(c2)OCO3)cc1` is -51.11%; for `CC(C)N(C)Cc1cnc2n1CCN(CCc1ccccc1)C2.O=C(O)C(F)(F)F.O=C(O)C(F)(F)F` it is 0.4179%.
Regarding `O=C(O)C(F)(F)F.O=C(c1ccncc1F)N1CC[C@@H]2CN(c3ncccn3)CCO[C@@H]2C1`, the “Percent Effect” value is given as -33.14%.
As for `Cc1nc(C(=O)Nc2cccnc2)c(C(C)C)s1`, the “Percent Effect” value was -80.98%.
With `CC(=O)Nc1cccc2c1ccn2CC(=O)Nc1n[nH]c(CC(C)C)n1`, the “Percent Effect” value was found to be -107.2%.
The result for `O=C(NCC(=O)N1CCCCC1)c1sccc1C1CC1` reads -52.19%.
The figure for `COc1cccc(CCC2CCCN(C(=O)c3ccccn3)C2)c1` (stereo unspecified) is -27.65%.
For `O=C(CNC(=O)C1CC1)Nc1c(F)cccc1Oc1ccccc1`, the “Percent Effect” value is -53.44%.
On to `CNCC[C@H]1CC(C)(C)Oc2ccc(OCC3CC3)cc21`, for which the “Percent Effect” value is 74.97%.
The figure for `O=C(NCCc1ccncc1)c1cccnc1OCC(F)(F)F` is -160.3%; for `Cc1cc(F)ccc1N1CCC(N2C[C@@H](C)[C@@](C)(O)C2)CC1` it is 37.17%; for `Fc1cccc(N2CCCC3(CN(Cc4cccnc4)CCO3)C2)c1.O=C(O)C(F)(F)F.O=C(O)C(F)(F)F.O=C(O)C(F)(F)F` (stereo unspecified) it is 64.23%.
Consider `Cc1nnc(NC(=O)CN2CCOC(Cn3cccn3)C2)s1` (stereo unspecified), for which the “Percent Effect” value is recorded as -152.2%.
The figure for `CCc1nc(CN2CCCC(N(C)Cc3cnc(C)cn3)C2)no1` (stereo unspecified) is -35.57%; for `O=S(=O)(CCNCc1cccc2c1OCCO2)N1CCOCC1` it is 10.69%; for `COc1ccc(CN2C[C@@H]3OCCN(CCN4CCCC4)[C@@H]3C2)cc1.O=C(O)C(F)(F)F.O=C(O)C(F)(F)F.O=C(O)C(F)(F)F` it is 62.07%.
